This passage reports activity results from PubChem BioAssay.

The structures appear in SMILES notation.

For one assay, the target named is Tumor necrosis factor receptor superfamily member 10B (Homo sapiens) (UniProt O14763). In words: caspase-8 TRAIL sensitization, hit retest, confirmation, cell-based, NB7+caspase-8, with/without TRAIL, luminescence panel (AID 651596). The following applies: NB7 neuroblastoma + caspase-8, TRAIL sensitization, luminescence viability, with TRAIL, mean of runs, at 10 µM, stronger effect = higher value.
Tumor necrosis factor receptor superfamily member 10B (Homo sapiens), sequence (O14763 whole entry, looked up): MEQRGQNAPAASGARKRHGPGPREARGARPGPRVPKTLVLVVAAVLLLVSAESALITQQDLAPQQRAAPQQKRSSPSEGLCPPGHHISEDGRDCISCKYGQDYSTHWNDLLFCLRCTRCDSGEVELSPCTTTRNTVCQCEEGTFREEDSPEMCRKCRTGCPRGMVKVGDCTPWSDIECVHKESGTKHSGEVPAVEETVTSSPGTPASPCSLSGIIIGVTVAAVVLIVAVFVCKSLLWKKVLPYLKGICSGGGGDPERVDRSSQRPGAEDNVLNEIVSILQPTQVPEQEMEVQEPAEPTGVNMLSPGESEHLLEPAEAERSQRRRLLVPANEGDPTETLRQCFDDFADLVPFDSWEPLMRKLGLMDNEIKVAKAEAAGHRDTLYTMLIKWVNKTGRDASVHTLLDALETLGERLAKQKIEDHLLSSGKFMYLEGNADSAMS
`COc1cc2c3nnc(-c4ccc(F)cc4)c-3cn(Cc3ccccc3)c2cc1OC`: the activity was found to be 40.5%.

As for `O=C(Cc1ccsc1-c1ccccc1)NO`, the activity was 73.4%.

For the compound `Cc1ccc(C(=O)n2c(N)nc3ccccc32)cc1`, the activity was found to be 98.3%.

As to `Cn1cc([N+](=O)[O-])c(C(=O)Nc2nc(-c3ccc(Cl)cc3)cs2)n1`, the activity worked out at 97.3%.

With `CCOc1ccc(-c2nc(-c3cccnc3)no2)cc1`, the activity came to 53.3%.

On to `CC(=O)CSc1ccc(-c2nc3ccccc3[nH]2)cn1`, for which the activity is 92.1%.

Take `CCOc1ccc(C(C)=O)cc1COC(=O)c1cnc(Cl)c(Cl)c1`: the activity came to 97.6%.

`O=C(NC(=S)Nc1nc2ccccc2s1)c1cccs1`: the activity amounted to 83.1%.

`CC(=O)c1ccc(N2CCN(c3ccc4cc(S(=O)(=O)N5CCC(C)CC5)ccc4n3)CC2)cc1`: the activity turned out to be 56.4%.

`Cc1ccc(-c2nc(N/N=C/c3cccnc3)c3ccccc3n2)cc1`: the activity worked out at 94.3%.

With `CCC(=O)Nc1cc2nn(-c3ccccc3)nc2cc1Cl`, the activity turned out to be 67.5%.

Turning to `Cc1cccc(-n2ncc3c(NC4CCCCC4)ncnc32)c1`, the activity was found to be 66.7%.

Regarding `COc1ccc2nc(-c3cccc(N)c3)[nH]c2c1`, the activity was 55.8%.

With `CCc1ccc(-c2ccc(SCC(=O)NCC3CCCO3)nn2)cc1` (stereo not given), the activity stood at 52.9%.

With `CCOC(=O)Cc1csc(NC(=S)NC(=O)c2ccc(C)cc2)n1`, the activity was 84.9%.

As to `CCOc1cc(/C=N\NC(=O)c2ccc(NC(=O)C(C)(C)C)cc2)ccc1OC(=O)c1cccc(C)c1`, the activity turned out to be 73.5%.

Take `CCOC(=O)c1nnn2c1nc(Nc1cccc(C(F)(F)F)c1)c1ccccc12`: the activity worked out at 8.35%.

Turning to `COc1ccc(NC(=O)c2ccccn2)cc1`, the activity turned out to be 75%.

With `Cc1ccc2nc(Cl)c(/C=N/Nc3ccc(C(=O)O)cc3)cc2c1`, the activity amounted to 90.2%.

In the case of `Cc1cccnc1NC(=S)NC(=O)c1cccs1`, the activity is 73.2%.

For `C#Cc1cccc(Nc2nc(NCc3ccccc3OC)nc3ccsc23)c1`, the activity turned out to be 52.1%.

In the case of `c1ccc2[nH]c(-c3ccc4c(c3)OCO4)nc2c1`, the activity was 77.4%.

Take `COc1ccccc1-c1cc2nc(-c3ccccc3)cc(N3CCN(C(=O)c4ccoc4)CC3)n2n1`: the activity worked out at 78.4%.

As to `Cc1cc(C)c2sc(N(CCCN(C)C)C(=O)c3ccc(S(=O)(=O)N4CCc5ccccc5C4)cc3)nc2c1`, the activity stood at 93.1%.

Consider `O=c1c2c3c(sc2nc2n1N=C(c1cccs1)CS2)CCCC3`, for which the activity came to 74.5%.

Consider `COC(=O)c1sc(NC(=S)NC(=O)c2cccc(C)c2)nc1C`, for which the activity came out at 46.2%.

For `Cc1cccc(Nc2nc(N)nc(CCl)n2)c1`, the activity is 97.7%.

In the case of `COc1ccc(C2C(O)C(c3c[nH]c4ccccc34)=NN2C(=O)CCl)cc1` (stereo not given), the activity stood at 99.2%.

As for `CC[C@]12c3[nH]c4ccc(Cl)cc4c3CCN1C(=O)[C@@H](CC(=O)NCc1cccc(C(F)(F)F)c1)C[C@@H]2C(=O)N1CCN(C(=O)c2ccco2)CC1`, the activity stood at 71%.

Turning to `COc1ccc(C(=O)c2no[n+]([O-])c2C(=O)c2ccc(OC)cc2)cc1`, the activity worked out at 98.3%.

In the case of `COc1ccc(-c2cc(C(=O)N3CCOCC3)no2)cc1`, the activity was determined as 50.8%.

For `N=c1cc(C2(O)CCCCC2)n2c(nc3ccccc32)s1`, the activity was determined as 93.5%.

Regarding `CCC(=O)c1ccc(/C=C/c2nc3ccccc3n2C)o1`, the activity stood at 61.2%.

As to `O=C(CCS(=O)(=O)c1ccccc1)Nc1ccc(-c2nc3ccccc3s2)cc1`, the activity is 58%.

As for `N/C(=N\OC(=O)COc1ccc(Br)cc1Cl)c1ccccn1`, the activity is 38.2%.

Regarding `C=CCOn1c(C)c(C(C)=O)c2c3no[n+]([O-])c3ccc21`, the activity was found to be 53.5%.

In the case of `Cc1ccccc1C(=O)Nc1ccc2c(c1)OCCO2`, the activity amounted to 61.1%.

For `CCN(CC)S(=O)(=O)c1cc(NC(=O)Cn2ncc(Cl)c(Cl)c2=O)ccc1C`, the activity came to 99.5%.

On to `COc1ccccc1N1CCN(Cc2ccc(O)c3ncccc23)CC1`, for which the activity came to 30.2%.

Turning to `COc1ccc2[nH]c(-c3ccc(C)cc3)cc(=O)c2c1`, the activity worked out at 87.4%.

Test system in the next assay: not listed separately
The assay is described as above. The following applies: NB7 neuroblastoma + caspase-8, without TRAIL, luminescence viability, without TRAIL, mean of runs, at 10 µM.
On to `COc1cc2c3nnc(-c4ccc(F)cc4)c-3cn(Cc3ccccc3)c2cc1OC`, for which the activity amounted to 57.5%.

In the case of `O=C(Cc1ccsc1-c1ccccc1)NO`, the activity turned out to be 72.3%.

`Cc1ccc(C(=O)n2c(N)nc3ccccc32)cc1`: the activity came to 98.4%.

Turning to `Cn1cc([N+](=O)[O-])c(C(=O)Nc2nc(-c3ccc(Cl)cc3)cs2)n1`, the activity was 98.7%.

On to `CCOc1ccc(-c2nc(-c3cccnc3)no2)cc1`, for which the activity came out at 51.5%.

As to `CC(=O)CSc1ccc(-c2nc3ccccc3[nH]2)cn1`, the activity worked out at 92.5%.

On to `CCOc1ccc(C(C)=O)cc1COC(=O)c1cnc(Cl)c(Cl)c1`, for which the activity worked out at 79.1%.

For `O=C(NC(=S)Nc1nc2ccccc2s1)c1cccs1`, the activity came out at 75.6%.

On to `CC(=O)c1ccc(N2CCN(c3ccc4cc(S(=O)(=O)N5CCC(C)CC5)ccc4n3)CC2)cc1`, for which the activity worked out at 19.2%.

On to `Cc1ccc(-c2nc(N/N=C/c3cccnc3)c3ccccc3n2)cc1`, for which the activity turned out to be 88.2%.

In the case of `CCC(=O)Nc1cc2nn(-c3ccccc3)nc2cc1Cl`, the activity stood at 65.9%.

Turning to `Cc1cccc(-n2ncc3c(NC4CCCCC4)ncnc32)c1`, the activity was determined as 54.5%.

With `COc1ccc2nc(-c3cccc(N)c3)[nH]c2c1`, the activity was found to be 41.4%.

Regarding `CCc1ccc(-c2ccc(SCC(=O)NCC3CCCO3)nn2)cc1` (stereo not given), the activity was 62.2%.

`CCOC(=O)Cc1csc(NC(=S)NC(=O)c2ccc(C)cc2)n1`: the activity is 84.6%.

In the case of `CCOc1cc(/C=N\NC(=O)c2ccc(NC(=O)C(C)(C)C)cc2)ccc1OC(=O)c1cccc(C)c1`, the activity is 47.2%.

In the case of `CCOC(=O)c1nnn2c1nc(Nc1cccc(C(F)(F)F)c1)c1ccccc12`, the activity stood at 52.4%.

Regarding `COc1ccc(NC(=O)c2ccccn2)cc1`, the activity stood at 69.8%.

In the case of `Cc1ccc2nc(Cl)c(/C=N/Nc3ccc(C(=O)O)cc3)cc2c1`, the activity is 86.4%.

For `Cc1cccnc1NC(=S)NC(=O)c1cccs1`, the activity came to 66.8%.

Turning to `C#Cc1cccc(Nc2nc(NCc3ccccc3OC)nc3ccsc23)c1`, the activity worked out at 37.5%.

Take `c1ccc2[nH]c(-c3ccc4c(c3)OCO4)nc2c1`: the activity stood at 79.3%.

For `COc1ccccc1-c1cc2nc(-c3ccccc3)cc(N3CCN(C(=O)c4ccoc4)CC3)n2n1`, the activity is 62.7%.

On to `Cc1cc(C)c2sc(N(CCCN(C)C)C(=O)c3ccc(S(=O)(=O)N4CCc5ccccc5C4)cc3)nc2c1`, for which the activity is 93.8%.

On to `O=c1c2c3c(sc2nc2n1N=C(c1cccs1)CS2)CCCC3`, for which the activity amounted to 77%.

For the compound `COC(=O)c1sc(NC(=S)NC(=O)c2cccc(C)c2)nc1C`, the activity stood at 33.2%.

As for `Cc1cccc(Nc2nc(N)nc(CCl)n2)c1`, the activity worked out at 96.8%.

On to `COc1ccc(C2C(O)C(c3c[nH]c4ccccc34)=NN2C(=O)CCl)cc1` (stereo not given), for which the activity worked out at 99.2%.

`CC[C@]12c3[nH]c4ccc(Cl)cc4c3CCN1C(=O)[C@@H](CC(=O)NCc1cccc(C(F)(F)F)c1)C[C@@H]2C(=O)N1CCN(C(=O)c2ccco2)CC1`: the activity stood at 68.7%.

For `COc1ccc(C(=O)c2no[n+]([O-])c2C(=O)c2ccc(OC)cc2)cc1`, the activity was determined as 99%.

Turning to `COc1ccc(-c2cc(C(=O)N3CCOCC3)no2)cc1`, the activity is 49.9%.

In the case of `N=c1cc(C2(O)CCCCC2)n2c(nc3ccccc32)s1`, the activity worked out at 89%.

Turning to `CCC(=O)c1ccc(/C=C/c2nc3ccccc3n2C)o1`, the activity is 54.8%.

As for `O=C(CCS(=O)(=O)c1ccccc1)Nc1ccc(-c2nc3ccccc3s2)cc1`, the activity is 42.8%.

Regarding `N/C(=N\OC(=O)COc1ccc(Br)cc1Cl)c1ccccn1`, the activity came to 47.5%.

As to `C=CCOn1c(C)c(C(C)=O)c2c3no[n+]([O-])c3ccc21`, the activity was 64.2%.

Regarding `Cc1ccccc1C(=O)Nc1ccc2c(c1)OCCO2`, the activity came out at 63.2%.

Turning to `CCN(CC)S(=O)(=O)c1cc(NC(=O)Cn2ncc(Cl)c(Cl)c2=O)ccc1C`, the activity was determined as 99.6%.

On to `COc1ccccc1N1CCN(Cc2ccc(O)c3ncccc23)CC1`, for which the activity came out at 76%.

For `COc1ccc2[nH]c(-c3ccc(C)cc3)cc(=O)c2c1`, the activity stood at 87.8%.
